Potency and affinity values are given separately. Active and inactive are the calls of the source.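 The calls were made as follows: active = peak inhibition of the TRPC4 channel signal over 30% at some dose, with a fitted dose response curve; inactive = no inhibition or no dose response curve.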
Molecular target: Short transient receptor potential channel 4 (Mus musculus) (UniProt Q9QUQ5)
Test: mouse TRPC4 block via Gq-coupled stimulation – cell-based, acetylcholine stimulus, HEK293 TRPC4, Fluo-4, SAR follow-up (AID 492996)
Details: HEK293 TRPC4 cells, ACh-evoked Fluo-4 calcium flux; series mostly up to 20 µM

Chain of Short transient receptor potential channel 4 (Mus musculus) (Q9QUQ5 whole entry, looked up): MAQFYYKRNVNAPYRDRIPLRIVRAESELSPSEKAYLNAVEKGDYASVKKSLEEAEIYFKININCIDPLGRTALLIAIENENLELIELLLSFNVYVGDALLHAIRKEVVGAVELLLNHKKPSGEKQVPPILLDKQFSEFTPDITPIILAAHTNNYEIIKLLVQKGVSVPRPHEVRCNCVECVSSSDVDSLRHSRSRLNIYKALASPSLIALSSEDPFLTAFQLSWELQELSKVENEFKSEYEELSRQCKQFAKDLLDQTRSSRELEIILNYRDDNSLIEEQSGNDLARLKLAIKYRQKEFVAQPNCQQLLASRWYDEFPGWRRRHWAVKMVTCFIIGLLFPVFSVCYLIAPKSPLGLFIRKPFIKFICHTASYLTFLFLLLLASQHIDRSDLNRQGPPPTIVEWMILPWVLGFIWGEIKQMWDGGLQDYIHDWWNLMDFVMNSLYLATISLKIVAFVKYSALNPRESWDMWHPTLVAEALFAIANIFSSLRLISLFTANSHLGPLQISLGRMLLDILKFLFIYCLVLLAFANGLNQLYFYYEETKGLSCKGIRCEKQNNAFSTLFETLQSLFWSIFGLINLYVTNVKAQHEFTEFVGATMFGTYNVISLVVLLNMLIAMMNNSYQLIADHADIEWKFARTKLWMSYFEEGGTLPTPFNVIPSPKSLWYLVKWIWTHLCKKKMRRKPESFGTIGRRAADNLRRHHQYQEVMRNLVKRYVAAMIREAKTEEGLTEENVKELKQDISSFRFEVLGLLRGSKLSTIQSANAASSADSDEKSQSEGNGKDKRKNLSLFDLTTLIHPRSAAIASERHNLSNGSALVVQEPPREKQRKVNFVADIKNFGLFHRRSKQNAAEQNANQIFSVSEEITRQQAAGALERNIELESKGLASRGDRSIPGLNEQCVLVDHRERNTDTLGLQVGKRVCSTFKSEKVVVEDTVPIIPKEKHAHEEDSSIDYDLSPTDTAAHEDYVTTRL

Cc1cc(N2CCNCC2)nc2ccccc12
outcome: inactive

Source: PubChem BioAssay AID492996 (Johns Hopkins Ion Channel Center, 2010)
